Measurements published in PubChem BioAssay (NCI).
The panel holds about 79,000 compounds, 15% with a hit somewhere; the sample as a whole holds those more often. The source made the active and inactive calls. No stated cut-off is given here; in the data, active means growth inhibition above about 70%; inactive means the rest.

Columns and labels:
[1] = NCI Yeast Anticancer Drug Screen. Data for the mec2-1 strain (AID 157); conditions: S. cerevisiae mec2-1 strain, stronger effect = higher value
How it was run: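 Using mec2-1 yeast: add compound, measure growth, express inhibition versus vehicle-treated cultures.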

[2] = NCI Yeast Anticancer Drug Screen. Data for the rad14 strain (AID 159);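 further: 0% = growth of vehicle-treated control cultures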; conditions: S. cerevisiae rad14 strain growth inhibition, stronger effect = higher value
How it was run: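 Vehicle-treated cultures served as the baseline for growth inhibition of a DNA repair-mutant yeast strain exposed to each compound.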

[3] = NCI Yeast Anticancer Drug Screen. Data for the sgs1 mgt1 strain (AID 161);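 further: 0% = growth of cultures given vehicle only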; conditions: S. cerevisiae sgs1 mgt1 strain, stronger effect = higher value
How it was run: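 Growth of a repair-deficient yeast mutant was monitored after compound treatment and expressed as inhibition relative to vehicle-treated cultures.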

[4] = NCI Yeast Anticancer Drug Screen. Data for the CLN2oe strain (AID 163);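 further: 0% = growth of vehicle-only control cultures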; conditions: S. cerevisiae CLN2oe strain, stronger effect = higher value
How it was run: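 Whole-cell yeast growth assay. A strain engineered for altered cell-cycle control received compound, and inhibition relative to vehicle-treated cultures was recorded.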

[5] = NCI Yeast Anticancer Drug Screen. Data for the cln2 rad14 strain (AID 165);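 further: 0% = growth equal to vehicle treated cultures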; conditions: S. cerevisiae cln2 rad14 strain, stronger effect = higher value
How it was run: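 Yeast strain cln2 rad14, bearing defects in cell cycle control and DNA repair, serves as the test system; values reflect growth inhibition compared with vehicle.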

[6] = NCI Yeast Anticancer Drug Screen. Data for the bub3 strain (AID 167); conditions: S. cerevisiae bub3 mutant strain, stronger effect = higher value
How it was run: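 Inhibition values come from growth of compound-treated mutant yeast normalised to vehicle-treated controls.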

[7] = NCI Yeast Anticancer Drug Screen. Data for the wt2 strain (AID 169);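 further: 0% = growth of vehicle-treated yeast cultures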; conditions: S. cerevisiae wt2 strain growth inhibition, stronger effect = higher value
How it was run: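 Treated yeast vs. vehicle-treated yeast: growth inhibition determined.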

[8] = NCI Yeast Anticancer Drug Screen. Data for the mlh1 strain (AID 171);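 further: 0% = growth of vehicle-treated control cultures of the same strain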; conditions: S. cerevisiae mlh1 strain growth inhibition, stronger effect = higher value
How it was run: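 A yeast strain with a defined genetic lesion serves as the test organism. Cultures receive compound or vehicle, and growth is measured.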

[9] = NCI Yeast Anticancer Drug Screen. Data for the mlh1 rad18 strain (AID 175); conditions: S. cerevisiae mlh1 rad18 strain growth inhibition, stronger effect = higher value
How it was run: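 Steps: expose repair-defective yeast to compound; measure growth; express inhibition against vehicle-treated controls.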

[10] = NCI Yeast Anticancer Drug Screen. Data for the rad18 strain (AID 177); conditions: S. cerevisiae rad18 mutant growth inhibition, stronger effect = higher value
How it was run: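 Measured value is growth inhibition of a yeast strain bearing a DNA repair alteration, referenced to vehicle-treated cells.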

[11] = at 5.0 µM (retest, dose inferred, filed as 0.5)
[12] = at 50.0 µM (retest, dose inferred, filed as 5.0)

Measured: growth inhibition

Cc1cccc(C(C)(C)C)c1NC(=O)C(C#N)C1=C(Cl)C(=O)c2ccccc2C1=O (stereo not drawn)
active: [1]; at 11.0 µM 95% | [1]; at 33.0 µM 95% | [1]; [12] 98% | [1]; at 50.0 µM 90.5% | [1]; at 100.0 µM 97% | [2]; at 11.0 µM 76% | [2]; at 33.0 µM 98% | [2]; at 100.0 µM 97% | [3]; [12] 98% | [3]; at 50.0 µM 89.5% | [4]; at 33.0 µM 98% | [4]; at 100.0 µM 98% | [5]; [12] 97% | [5]; at 50.0 µM 88.7% | [6]; at 11.0 µM 76% | [6]; at 33.0 µM 98% | [6]; [12] 98% | [6]; at 50.0 µM 92.3% | [6]; at 100.0 µM 96% | [7]; at 11.0 µM 74% | [7]; at 33.0 µM 97% | [7]; at 100.0 µM 94% | [8]; at 33.0 µM 99% | [8]; at 100.0 µM 98% | [9]; [12] 97% | [9]; at 50.0 µM 89.5% | [10]; at 33.0 µM 98% | [10]; at 100.0 µM 97%
inactive: [1]; [11] -4% | [2]; at 1.2 µM 4% | [2]; at 3.7 µM 16% | [3]; [11] 46% | [4]; at 1.2 µM 4% | [4]; at 3.7 µM 30% | [4]; at 11.0 µM 58% | [5]; [11] 19% | [6]; at 1.2 µM 14% | [6]; at 3.7 µM 11% | [6]; [11] 39% | [7]; at 1.2 µM -21% | [7]; at 3.7 µM 6% | [8]; at 1.2 µM 17% | [8]; at 3.7 µM 22% | [8]; at 11.0 µM 56% | [9]; [11] 11% | [10]; at 1.2 µM -6% | [10]; at 3.7 µM 34% | [10]; at 11.0 µM 59%
